Assay results: PubChem BioAssay AID1159580 (chemical genetic matrix, 2015)
Where “and” joins values, the source holds several entries; their conditions need not be identical. Equal entries are not always repeated. Among all 5,500 compounds or so, about 2,000 (36%) were called active. Inconclusive results (about 18%) are left out. Rule as the data show it: active = normalized growth mostly below about 0.91 (no sharp cut-off); inconclusive = no clear call, values can overlap the other calls; inactive = mostly above about 0.92. The list shows a part of the results.

Assay: chemical genetic growth profiling, strain panel (AID 1159580);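 also: tested at 20 µM; growth read once vehicle control cultures reached saturation at 30 °C; 1 = growth at the plate median or of vehicle wells; lower values mean less growth of the strain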
Conditions: S. cerevisiae deletion strains, growth OD

Measured: normalized growth

CC(C)NCC(O)COc1cccc2ccccc12 (stereo unspecified)
inactive: locus YAL013W, strain DEP1, hits give low values 1.01 | locus YAL021C, strain ccr4, hits give low values 0.971 | locus YAL026C, strain drs2, hits give low values 1.03 | locus YAL030W, strain snc1, hits give low values 1.02 | locus YAL040C, strain CLN3, hits give low values 1.01 and 0.981 | locus YBL061C, strain skt5, hits give low values 1.01 | locus YBR009C, strain hhf1, hits give low values 1 | locus YBR023C, strain chs3, hits give low values 1.01 | locus YBR171W, strain sec66, hits give low values 1.01 | locus YBR231C, strain swc5, hits give low values 1.02 | locus YBR279W, strain paf1, hits give low values 1.01 | locus YCL011C, strain gbp2, hits give low values 1.01 | locus YCL016C, strain dcc1, hits give low values 0.995 | locus YCL061C, strain MRC1 (second series), hits give low values 1 and 1.02 | locus YCL061C, strain MRC1, hits give low values 1.02 | locus YCL069W, strain vba3, hits give low values 1.01 | locus YCR088W, strain abp1, hits give low values 1.01 | locus YDL005C, strain med2, hits give low values 1.01 | locus YDL040C, strain nat1, hits give low values 1.01 | locus YDR001C, strain nth1, hits give low values 1.02 | locus YDR069C, strain doa4, hits give low values 1.01 | locus YDR137W, strain rgp1, hits give low values 1.02 | locus YDR150W, strain NUM1, hits give low values 1 | locus YDR159W, strain sac3, hits give low values 0.992 | locus YDR195W, strain ref2 1.02 | locus YDR297W, strain sur2, hits give low values 1.01 | locus YDR334W, strain swr1, hits give low values 1.04 | locus YDR335W, strain msn5, hits give low values 1.01 | locus YDR363W, strain ESC2, hits give low values 1.01 and 0.959 | locus YDR392W, strain spt3, hits give low values 1.02 | locus YEL003W, strain gim4, hits give low values 1.03 | locus YEL037C, strain rad23, hits give low values 1.01 | locus YEL061C, strain CIN8 (second series), hits give low values 1.02 | locus YER002W, strain NOP16, hits give low values 0.992 and 1.01 | locus YER015W, strain faa2, hits give low values 1.01 | locus YER016W, strain bim1, hits give low values 1.01 | locus YER111C, strain swi4, hits give low values 1.03 | locus YER155C, strain BEM2 (second series), hits give low values 1.05 | locus YFR010W, strain ubp6, hits give low values 1.02 | locus YGL167C, strain pmr1, hits give low values 1.02 | locus YGL173C, strain kem1, hits give low values 1.01 | locus YGL227W, strain vid30, hits give low values 1 | locus YGL240W, strain doc1, hits give low values 1.02 | locus YGL253W, strain hxk2, hits give low values 1.02 | locus YGR078C, strain PAC10, hits give low values 1.02 and 1.01 | locus YGR229C, strain SMI1, hits give low values 1.08 | locus YHR013C, strain ard1, hits give low values 0.965 | locus YHR027C, strain rpn1, hits give low values 1.01 | locus YHR030C, strain SLT2, hits give low values 1.01 | locus YHR079C, strain IRE1, hits give low values 1.02 | locus YHR142W, strain chs7, hits give low values 1.05 | locus YJL092W, strain hpr5, hits give low values 1.01 | locus YJL095W, strain BCK1 (second series), hits give low values 1 | locus YJL095W, strain BCK1, hits give low values 0.967 | locus YJL115W, strain asf1, hits give low values 1.01 | locus YJL129C, strain trk1, hits give low values 1.01 | locus YJL154C, strain vps35, hits give low values 1.01 | locus YJL164C, strain tpk1, hits give low values 0.997 | locus YJL166W, strain qcr8, hits give low values 1.01 | locus YJR066W, strain TOR1, hits give low values 0.996 | locus YJR075W, strain HOC1, hits give low values 1.01 and 1 | locus YKL160W, strain elf1, hits give low values 1.01 | locus YKR026C, strain gcn3, hits give low values 1.01 | locus YKR091W, strain srl3, hits give low values 1.02 | locus YLL001W, strain dnm1, hits give low values 1.02 | locus YLL026W, hits give low values 1.01 | locus YLL041C, strain sdh2, hits give low values 1.01 | locus YLR027C, strain aat2, hits give low values 1.01 | locus YLR113W, strain HOG1, hits give low values 0.976 | locus YLR221C, strain rsa3, hits give low values 0.972 | locus YLR258W, strain gsy2, hits give low values 1 | locus YLR262C, strain YPT6 (second series), hits give low values 1 | locus YLR320W, strain mms22, hits give low values 0.997 | locus YLR342W, strain FKS1, hits give low values 1.01 | locus YLR357W, strain rsc2, hits give low values 1.07 | locus YLR370C, strain arc18, hits give low values 1.01 | locus YLR384C, strain iki3, hits give low values 1.01 | locus YML120C, strain ndi1, hits give low values 1.01 | locus YMR058W, strain fet3, hits give low values 1.02 | locus YMR125W, strain sto1, hits give low values 1.07 | locus YMR129W, hits give low values 1.01 | locus YMR205C, strain PFK2, hits give low values 1.02 | locus YMR231W, strain pep5, hits give low values 1.01 | locus YMR263W, strain SAP30, hits give low values 1 | locus YMR307W, strain GAS1, hits give low values 1.01 | locus YNL071W, strain lat1, hits give low values 1.01 | locus YNL128W, strain TEP1, hits give low values 0.995 | locus YNL175C, strain NOP13, hits give low values 1.02 and 1.01 | locus YNL183C, strain NPR1, hits give low values 1.01 | locus YNL197C, strain WHI3, hits give low values 1 and 1.01 | locus YNL209W, strain ssb2, hits give low values 1 | locus YNL224C, strain SQS1, hits give low values 1.01 and 1.02 | locus YNL248C, strain rpa49, hits give low values 1.04 | locus YNL322C, strain KRE1 (second series), hits give low values 1 | locus YNL322C, strain KRE1, hits give low values 1.01 | locus YNR049C, strain mso1, hits give low values 1.01 | locus YOR001W, strain rrp6, hits give low values 1.02 | locus YOR070C, strain gyp1, hits give low values 1.01 | locus YOR080W, strain dia2, hits give low values 1.02 | locus YOR083W, strain WHI5 (second series), hits give low values 1.02 and 0.993 | locus YOR083W, strain WHI5, hits give low values 1.01 | locus YOR106W, strain vam3, hits give low values 1.03 | locus YOR231W, strain MKK1, hits give low values 1.01 | locus YOR265W, strain rbl2, hits give low values 1.02 | locus YOR270C, strain vph1, hits give low values 1.06 | locus YOR290C, strain snf2, hits give low values 1.01 | locus YPL051W, strain arl3, hits give low values 1 | locus YPL078C, strain atp4, hits give low values 1.06 | locus YPL106C, strain sse1, hits give low values 0.985 | locus YPL240C, strain hsp82, hits give low values 0.993 | locus YPL256C, strain CLN2, hits give low values 1.02
